In PubChem BioAssay (NCATS):
Inconclusive results are not listed. Entries that show only a call come without a potency. Active and inactive are the calls of the source. Calls come from the whole dose curve; as a rule, active = well fitted inhibition curve with a large enough effect; inconclusive = small, poorly fitted or top-dose-only effect; inactive = flat fitted curve, though single readings scatter.

Tests used:
Experiment in all cases: qHTS profiling for inhibitors of Plasmodium falciparum proliferation (AID 504749); note: nearly all actives have a fitted effect of over 60% in size
Settings in all cases: P. falciparum in erythrocytes, SYBR Green DNA, 72 h; series mostly up to 28.7 µM
[1] = system: CP191
Method in brief: (§1)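 Fluorescence of SYBR Green-bound parasite DNA, read at 485/535 nm, served as the growth measure. Infected erythrocytes were cultured with compound 72 h; artemisinin (0.29 uM) and DMSO wells defined the normalization range.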

[2] = system: CP192
Method in brief: as §1

[3] = system: CP194
Method in brief: as §1

[4] = system: CP201
Method in brief: as §1

[5] = system: CP203
Method in brief: as §1

[6] = system: CP211
Method in brief: as §1

[7] = system: CP215
Method in brief: as §1

[8] = system: CP217
Method in brief: as §1

[9] = system: CP237
Method in brief: as §1

[10] = system: CP238
Method in brief: as §1

[11] = system: CP247
Method in brief: as §1

[12] = system: CP250
Method in brief: as §1

[13] = system: CP252
Method in brief: as §1

[14] = system: CP256
Method in brief: as §1

[15] = system: CP260
Method in brief: as §1

[16] = system: CP262
Method in brief: as §1

[17] = system: CP265
Method in brief: as §1

[18] = system: CP266
Method in brief: as §1

[19] = system: CP268
Method in brief: as §1

[20] = system: CP269
Method in brief: as §1
Potency is the fitted concentration of half-maximal effect.

SMILES	Potency [1]	Potency [2]	Potency [3]	Potency [4]	Potency [5]	Potency [6]	Potency [7]	Potency [8]	Potency [9]	Potency [10]	Potency [11]	Potency [12]	Potency [13]	Potency [14]	Potency [15]	Potency [16]	Potency [17]	Potency [18]	Potency [19]	Potency [20]
O[C@@H](c1cc(C(F)(F)F)nc2c(C(F)(F)F)cccc12)[C@H]1CCCCN1	50.1 nM (active)	120 nM (active)	213 nM (active)	379 nM (active)	84.9 nM (active)	213 nM (active)	95.3 nM (active)	39.8 nM (active)	25.1 nM (active)	44.7 nM (active)	70.8 nM (active)	63.1 nM (active)	31.6 nM (active)	63.1 nM (active)	31.6 nM (active)	190 nM (active)	35.5 nM (active)	601 nM (active)	151 nM (active)	53.6 nM (active)
Nc1ccc(S(=O)(=O)NCc2ccccc2)cc1	inactive	inactive	inactive	inactive	inactive	inactive	inactive	inactive	inactive	inactive	inactive	inactive	inactive	inactive	inactive	inactive	inactive	inactive	inactive	inactive
CCCCCCCCCCCCSCCOCCO	inactive	inactive	inactive	inactive	inactive	inactive	inactive	inactive	inactive	inactive	inactive	inactive	inactive	inactive	inactive	inactive	inactive	inactive	inactive	inactive
CCCCNc1ccc(C(=O)OCCOCCOCCOCCOCCOCCOCCOCCOCCOC)cc1	inactive	inactive	inactive	inactive	inactive	inactive	inactive	inactive	inactive	inactive	inactive	inactive	inactive	inactive	inactive	inactive	inactive	inactive	inactive	inactive
CCCCCCCCCCCCCC[N+](C)(C)Cc1ccccc1	2510 nM (active)	6750 nM (active)	6750 nM (active)	7570 nM (active)	6010 nM (active)	4260 nM (active)	5360 nM (active)	5620 nM (active)	5620 nM (active)	7080 nM (active)	5620 nM (active)	11200 nM (active)	7940 nM (active)	7940 nM (active)	5010 nM (active)	4260 nM (active)	8910 nM (active)	10700 nM (active)	6750 nM (active)	4780 nM (active)
NCCNC(=O)c1ccc(Cl)cn1	inactive	inactive	inactive	inactive	inactive	inactive	inactive	inactive	inactive	inactive	inactive	inactive	inactive	inactive	inactive	inactive	inactive	inactive	inactive	inactive
COc1cc(C(=O)NCc2ccc(OCCN(C)C)cc2)cc(OC)c1OC	inactive	inactive	inactive	inactive	inactive	inactive	inactive	inactive	inactive	inactive	inactive	inactive	inactive	inactive	inactive	inactive	inactive	inactive	inactive	inactive
NS(=O)(=O)Cc1noc2ccccc12	inactive	inactive	inactive	inactive	inactive	inactive	inactive	inactive	inactive	inactive	inactive	inactive	inactive	inactive	inactive	inactive	inactive	inactive	inactive	inactive
CCN1/C(=C/C=C/c2sc3ccccc3[n+]2CC)Sc2ccccc21	100 nM (active)	379 nM (active)	478 nM (active)	849 nM (active)	675 nM (active)	379 nM (active)	675 nM (active)	178 nM (active)	158 nM (active)	126 nM (active)	251 nM (active)	178 nM (active)	141 nM (active)	100 nM (active)	158 nM (active)	190 nM (active)	224 nM (active)	675 nM (active)	536 nM (active)	379 nM (active)
Cl/C(=C\n1cncn1)c1ccc(Cl)cc1Cl	inactive	inactive	inactive	inactive	inactive	inactive	inactive	inactive	inactive	inactive	inactive	inactive	inactive	inactive	inactive	inactive	inactive	inactive	inactive	inactive
Cc1c(-c2ccccc2)oc2c(C(=O)OCCN3CCCCC3)cccc2c1=O	inactive	inactive	inactive	inactive	inactive	inactive	inactive	inactive	inactive	inactive	inactive	inactive	inactive	inactive	inactive	inactive	inactive	inactive	inactive	inactive
COc1cc(NS(=O)(=O)c2ccc(N)cc2)ncn1	inactive	inactive	inactive	inactive	inactive	inactive	inactive	inactive	inactive	inactive	inactive	inactive	inactive	inactive	inactive	inactive	inactive	inactive	inactive	inactive
CCNC(=O)NCc1cccc(Cl)c1	inactive	inactive	inactive	inactive	inactive	inactive	inactive	inactive	inactive	inactive	inactive	inactive	inactive	inactive	inactive	inactive	inactive	inactive	inactive	inactive
c1ccc(-c2nc[nH]c2-c2ccccc2)cc1	inactive	inactive	inactive	inactive	inactive	inactive	inactive	inactive	inactive	inactive	inactive	inactive	inactive	inactive	inactive	inactive	inactive	inactive	inactive	inactive
O=C1C(O)=C(O)C(=O)C(O)=C1O	inactive	inactive	inactive	inactive	inactive	inactive	inactive	inactive	inactive	inactive	inactive	inactive	inactive	inactive	inactive	inactive	inactive	inactive	inactive	inactive
Nc1ccc(C(=O)NCC(=O)O)cc1	inactive	inactive	inactive	inactive	inactive	inactive	inactive	inactive	inactive	inactive	inactive	inactive	inactive	inactive	inactive	inactive	inactive	inactive	inactive	inactive
CCOC(=O)c1ccc(N)cc1	inactive	inactive	inactive	inactive	inactive	inactive	inactive	inactive	inactive	inactive	inactive	inactive	inactive	inactive	inactive	inactive	inactive	inactive	inactive	inactive
C=C[C@@]1(C)CC(=O)[C@]2(O)[C@@]3(C)[C@@H](O)CCC(C)(C)[C@@H]3[C@H](O)[C@H](OC(C)=O)[C@@]2(C)O1	inactive	inactive	inactive	inactive	inactive	inactive	inactive	inactive	inactive	inactive	inactive	inactive	inactive	inactive	inactive	inactive	inactive	inactive	inactive	inactive
COc1ccc(/C=N/NC(=O)c2ccncc2)cc1OC	inactive	inactive	inactive	inactive	inactive	inactive	inactive	inactive	inactive	inactive	inactive	inactive	inactive	inactive	inactive	inactive	inactive	inactive	inactive	inactive
CCCCC(CC)COC(=O)/C=C/c1ccc(OC)cc1 (centres undefined)	inactive	inactive	inactive	inactive	inactive	inactive	inactive	inactive	inactive	inactive	inactive	inactive	inactive	inactive	inactive	inactive	inactive	inactive	inactive	inactive
c1ccc(CC2=NCCN2)cc1	inactive	inactive	inactive	inactive	inactive	inactive	inactive	inactive	inactive	inactive	inactive	inactive	inactive	inactive	inactive	inactive	inactive	inactive	inactive	inactive
CCN(CC)CCNC(=O)c1cc(Br)c(N)cc1OC	inactive	inactive	inactive	inactive	inactive	inactive	inactive	inactive	inactive	inactive	inactive	inactive	inactive	inactive	inactive	inactive	inactive	inactive	inactive	inactive
Oc1ccccc1C=NCc1ccccc1	inactive	inactive	inactive	inactive	inactive	inactive	inactive	inactive	inactive	inactive	inactive	inactive	inactive	inactive	inactive	inactive	inactive	inactive	inactive	inactive
CC(C)Nc1cccnc1N1CCN(C(=O)c2cc3cc(NS(C)(=O)=O)ccc3[nH]2)CC1	inactive	inactive	inactive	inactive	inactive	inactive	inactive	inactive	inactive	inactive	–	inactive	inactive	inactive	inactive	–	inactive	inactive	inactive	inactive
O=C(O)C1(C(=O)O)CCC1.[NH2-].[NH2-].[Pt+2]	inactive	inactive	inactive	inactive	inactive	inactive	inactive	inactive	–	inactive	inactive	inactive	inactive	inactive	–	inactive	inactive	inactive	inactive	inactive
CCOC(=O)c1c(N)sc2c1CCN(Cc1ccccc1)C2	5010 nM (active)	5360 nM (active)	7570 nM (active)	6750 nM (active)	4260 nM (active)	6750 nM (active)	8490 nM (active)	5620 nM (active)	7940 nM (active)	5620 nM (active)	3980 nM (active)	5010 nM (active)	7940 nM (active)	5010 nM (active)	6310 nM (active)	–	–	12000 nM (active)	7570 nM (active)	6010 nM (active)
